The supplement of paper PMC8728848
The full list was thinned out, with the strongest signals kept by preference.

What was measured:
Experiment in all cases: glycan array binding signal (z-score within array); higher = stronger binding
Conditions in all cases: glycan notation: IUPAC condensed, linker removed
[1] = molecular target: Fuc(a1-2)Gal(b1-3)[Fuc(a1-4)]GlcNAc(b1-2)Man(a1-3)[Fuc(a1-2)Gal(b1-3)[Fuc(a1-4)]GlcNAc(b1-2)Man(a1-6)]Man(b1-4)GlcNAc(b1-4)[Fuc(a1-6)]GlcNAc(b1-4)[Fuc(a1-6)]GlcNAc
Procedure, shortened: (§1)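 The Consortium for Functional Glycomics database supplied 3228 glycan arrays, of which those lacking an available protein sequence were dropped. The binding signal, a within-array Z-score, was averaged across arrays of the same protein sequence and across linkers. Negative scores can be read as non-binding.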

[2] = molecular target: Fuc(a1-2)Gal(b1-4)GlcNAc(b1-2)Man
Procedure, shortened: as §1

[3] = molecular target: Fuc(a1-2)Gal(b1-4)GlcNAc(b1-2)[Fuc(a1-2)Gal(b1-4)GlcNAc(b1-4)]Man(a1-3)[Fuc(a1-2)Gal(b1-4)GlcNAc(b1-2)Man(a1-6)]Man(b1-4)GlcNAc(b1-4)GlcNAc
Procedure, shortened: as §1

[4] = molecular target: Fuc(a1-2)Gal(b1-4)[Fuc(a1-3)]GlcNAc
Procedure, shortened: as §1

[5] = molecular target: Fuc(a1-2)Gal(b1-4)[Fuc(a1-3)]GlcNAc(b1-3)Gal(b1-4)[Fuc(a1-3)]GlcNAc(b1-3)Gal(b1-4)[Fuc(a1-3)]GlcNAc
Procedure, shortened: as §1

[6] = molecular target: Fuc(a1-2)[Gal(a1-3)]Gal(b1-4)GlcNAc(b1-2)Man
Procedure, shortened: as §1

[7] = molecular target: Fuc(a1-2)[GalNAc(a1-3)]Gal(b1-4)GlcNAc(b1-6)GalNAc
Procedure, shortened: as §1

[8] = molecular target: Fuc(a1-3)[Gal(b1-4)]Glc6S
Procedure, shortened: as §1

[9] = molecular target: Fuc(a1-3)[Gal(b1-4)]GlcNAc(b1-6)[Gal(b1-3)GlcNAc(b1-3)]Gal(b1-4)Glc
Procedure, shortened: as §1

Gal(a1-3)Gal(b1-3)GlcNAc = molecular target: Gal(a1-3)Gal(b1-3)GlcNAc
Procedure, shortened: as §1

Gal(a1-3)GalNAc = molecular target: Gal(a1-3)GalNAc
Procedure, shortened: as §1

[10] = molecular target: Gal(b1-3)GlcNAc(a1-3)Gal(b1-4)GlcNAc
Procedure, shortened: as §1

[11] = molecular target: Gal(b1-3)GlcNAc(b1-3)Gal(b1-4)GlcNAc(b1-2)[Gal(b1-3)GlcNAc(b1-3)Gal(b1-4)GlcNAc(b1-6)]Man(a1-6)[Gal(b1-3)GlcNAc(b1-3)Gal(b1-4)GlcNAc(b1-2)Man(a1-3)]Man(b1-4)GlcNAc(b1-4)[Fuc(a1-6)]GlcNAc
Procedure, shortened: as §1

Gal(b1-4)Glc = molecular target: Gal(b1-4)Glc
Procedure, shortened: as §1

[12] = molecular target: Gal(b1-4)GlcNAc(a1-6)Gal(b1-4)GlcNAc
Procedure, shortened: as §1

Gal(b1-4)GlcNAc(b1-2)Man = molecular target: Gal(b1-4)GlcNAc(b1-2)Man
Procedure, shortened: as §1

[13] = molecular target: Gal(b1-4)GlcNAc(b1-2)[Gal(b1-4)GlcNAc(b1-4)]Man(a1-3)[Gal(b1-4)GlcNAc(b1-2)[Gal(b1-4)GlcNAc(b1-6)]Man(a1-6)]Man(b1-4)GlcNAc(b1-4)GlcNAc
Procedure, shortened: as §1

[14] = molecular target: Gal(b1-4)GlcNAc(b1-3)Gal(b1-4)GlcNAc(b1-2)Man(a1-3)[Gal(b1-4)GlcNAc(b1-3)Gal(b1-4)GlcNAc(b1-2)Man(a1-6)]Man(b1-4)GlcNAc(b1-4)GlcNAc
Procedure, shortened: as §1

[15] = molecular target: Gal(b1-4)GlcNAc(b1-3)Gal(b1-4)GlcNAc(b1-2)Man(a1-3)[Gal(b1-4)GlcNAc(b1-3)Gal(b1-4)GlcNAc(b1-2)Man(a1-6)]Man(b1-4)GlcNAc(b1-4)[Fuc(a1-6)]GlcNAc
Procedure, shortened: as §1

[16] = molecular target: Gal(b1-4)GlcNAc(b1-3)Gal(b1-4)GlcNAc(b1-3)Gal(b1-4)GlcNAc(b1-3)Gal(b1-4)GlcNAc(b1-2)Man(a1-3)[Gal(b1-4)GlcNAc(b1-3)Gal(b1-4)GlcNAc(b1-3)Gal(b1-4)GlcNAc(b1-3)Gal(b1-4)GlcNAc(b1-2)Man(a1-6)]Man(b1-4)GlcNAc(b1-4)[Fuc(a1-6)]GlcNAc
Procedure, shortened: as §1

[17] = molecular target: Gal(b1-4)GlcNAc(b1-3)Gal(b1-4)GlcNAc(b1-3)Gal(b1-4)GlcNAc(b1-3)Gal(b1-4)GlcNAc(b1-3)Gal(b1-4)GlcNAc(b1-2)Man(a1-3)[Gal(b1-4)GlcNAc(b1-3)Gal(b1-4)GlcNAc(b1-3)Gal(b1-4)GlcNAc(b1-3)Gal(b1-4)GlcNAc(b1-3)Gal(b1-4)GlcNAc(b1-2)Man(a1-6)]Man(b1-4)GlcNAc(b1-4)GlcNAc
Procedure, shortened: as §1

[18] = molecular target: Gal(b1-4)GlcNAc(b1-3)Gal(b1-4)GlcNAc(b1-3)Gal(b1-4)GlcNAc(b1-3)Gal(b1-4)GlcNAc(b1-3)Gal(b1-4)GlcNAc(b1-2)[Gal(b1-4)GlcNAc(b1-3)Gal(b1-4)GlcNAc(b1-3)Gal(b1-4)GlcNAc(b1-3)Gal(b1-4)GlcNAc(b1-3)Gal(b1-4)GlcNAc(b1-6)]Man(a1-6)[Gal(b1-4)GlcNAc(b1-3)Gal(b1-4)GlcNAc(b1-3)Gal(b1-4)GlcNAc(b1-3)Gal(b1-4)GlcNAc(b1-3)Gal(b1-4)GlcNAc(b1-2)Man(a1-3)]Man(b1-4)GlcNAc(b1-4)[Fuc(a1-6)]GlcNAc
Procedure, shortened: as §1

[19] = molecular target: Gal(b1-4)GlcNAc(b1-3)Gal(b1-4)GlcNAc(b1-3)Gal(b1-4)GlcNAc(b1-3)Gal(b1-4)GlcNAc(b1-3)Gal(b1-4)GlcNAc(b1-3)Gal(b1-4)GlcNAc(b1-2)Man(a1-3)[Gal(b1-4)GlcNAc(b1-3)Gal(b1-4)GlcNAc(b1-3)Gal(b1-4)GlcNAc(b1-3)Gal(b1-4)GlcNAc(b1-3)Gal(b1-4)GlcNAc(b1-3)Gal(b1-4)GlcNAc(b1-2)Man(a1-6)]Man(b1-4)GlcNAc(b1-4)GlcNAc
Procedure, shortened: as §1

Gal3S(b1-4)Glc = molecular target: Gal3S(b1-4)Glc
Procedure, shortened: as §1

GalNAc3S(b1-4)GlcNAc = molecular target: GalNAc3S(b1-4)GlcNAc
Procedure, shortened: as §1

[20] = molecular target: GalNAc3S(b1-4)[Fuc(a1-3)]GlcNAc
Procedure, shortened: as §1

GalNAc4S6S(b1-4)GlcNAc = molecular target: GalNAc4S6S(b1-4)GlcNAc
Procedure, shortened: as §1

B1: GS13599A-bth-520-23-520 (Bacteroides thetaiotaomicron) (protein)
chain: SEDTMDRINKDHDHTTSVASRFILADVITSTAFSNASGDINTYASSYIEYEVGVDNQLYYAEVRENEPSSSSTFNNSWNGIYSSLKNARIIIDQCGEGGRDHGNDVTRGMAEVMAAYNCALIADFFGDAPCSQAALVDEKGSPVYMTPKMDTQQEIYTQIISYLDDAIANLQKEDLADVTEQDFLYAGDADKWLKFAYGLKARYTMRLINRSSNKSADYEKVLDYVSKSFTSADDQAAFDIYDSNNINPFYGFYNSRAGFGASTSLGTKLLAYNDPRANRAFFTPIVDKKRSQVAANDPSLVPAPNGSPDQSTSKYGISAFVYAKTAPTLLMSYHELMFLKAEALCRLNRDAEDALKEAVVAGLLNAENSISIAIKELGSGLNTNSSEVITETSAGKYFDDVVKAKYAANPLQETMIQKYLAMWGASGEATETYNDFRRMKGLNENFITLTNPNNSSKFPLRYPYGNSDTAANPEVKAAYGNGDYVYSEPVWWAGGSR
- glycan array binding signal (z-score) [1]: 0.741
- glycan array binding signal (z-score) [2]: -0.841
- glycan array binding signal (z-score) [3]: 2.4
- glycan array binding signal (z-score) [4]: 0.206
- glycan array binding signal (z-score) [5]: -0.474
- glycan array binding signal (z-score) [6]: -0.234
- glycan array binding signal (z-score) [7]: -1.38
- glycan array binding signal (z-score) [8]: 0.474
- glycan array binding signal (z-score) [9]: -0.479
- glycan array binding signal (z-score) (Gal(a1-3)Gal(b1-3)GlcNAc): -0.349
- glycan array binding signal (z-score) (Gal(a1-3)GalNAc): -1.08
- glycan array binding signal (z-score) [10]: 0.206
- glycan array binding signal (z-score) [11]: 2.93
- glycan array binding signal (z-score) (Gal(b1-4)Glc): -0.435
- glycan array binding signal (z-score) [12]: -1.2
- glycan array binding signal (z-score) (Gal(b1-4)GlcNAc(b1-2)Man): 2.44
- glycan array binding signal (z-score) [13]: -0.453
- glycan array binding signal (z-score) [14]: 3.32
- glycan array binding signal (z-score) [15]: 1.38
- glycan array binding signal (z-score) [16]: 2.46
- glycan array binding signal (z-score) [17]: 3.9
- glycan array binding signal (z-score) [18]: 7.02
- glycan array binding signal (z-score) [19]: 0.294
- glycan array binding signal (z-score) (Gal3S(b1-4)Glc): 3.17
- glycan array binding signal (z-score) (GalNAc3S(b1-4)GlcNAc): 0.897
- glycan array binding signal (z-score) [20]: 2.41
- glycan array binding signal (z-score) (GalNAc4S6S(b1-4)GlcNAc): -1.28
